This note sets out measurements from PubChem BioAssay.

Active and inactive are the calls of the source. Rule as the data show it, unless noted: active = inhibition above about 42%; inactive = the rest.

Sequence of Steroidogenic factor 1 (Homo sapiens) (Q13285 whole entry, looked up): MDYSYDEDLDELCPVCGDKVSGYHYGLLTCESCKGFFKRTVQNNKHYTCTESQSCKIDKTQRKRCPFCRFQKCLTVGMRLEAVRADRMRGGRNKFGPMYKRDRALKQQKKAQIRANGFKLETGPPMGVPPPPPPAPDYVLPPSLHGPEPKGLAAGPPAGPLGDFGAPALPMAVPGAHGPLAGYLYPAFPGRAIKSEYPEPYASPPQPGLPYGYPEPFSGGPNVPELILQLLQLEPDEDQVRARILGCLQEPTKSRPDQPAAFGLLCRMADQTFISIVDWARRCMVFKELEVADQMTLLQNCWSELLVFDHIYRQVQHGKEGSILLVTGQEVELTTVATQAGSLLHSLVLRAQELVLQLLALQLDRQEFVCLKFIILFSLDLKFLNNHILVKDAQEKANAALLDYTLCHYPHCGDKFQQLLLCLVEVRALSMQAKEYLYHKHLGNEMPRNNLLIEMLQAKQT
Sequence of Nuclear receptor subfamily 5 group A member 2 (Homo sapiens) (O00482 whole entry, looked up): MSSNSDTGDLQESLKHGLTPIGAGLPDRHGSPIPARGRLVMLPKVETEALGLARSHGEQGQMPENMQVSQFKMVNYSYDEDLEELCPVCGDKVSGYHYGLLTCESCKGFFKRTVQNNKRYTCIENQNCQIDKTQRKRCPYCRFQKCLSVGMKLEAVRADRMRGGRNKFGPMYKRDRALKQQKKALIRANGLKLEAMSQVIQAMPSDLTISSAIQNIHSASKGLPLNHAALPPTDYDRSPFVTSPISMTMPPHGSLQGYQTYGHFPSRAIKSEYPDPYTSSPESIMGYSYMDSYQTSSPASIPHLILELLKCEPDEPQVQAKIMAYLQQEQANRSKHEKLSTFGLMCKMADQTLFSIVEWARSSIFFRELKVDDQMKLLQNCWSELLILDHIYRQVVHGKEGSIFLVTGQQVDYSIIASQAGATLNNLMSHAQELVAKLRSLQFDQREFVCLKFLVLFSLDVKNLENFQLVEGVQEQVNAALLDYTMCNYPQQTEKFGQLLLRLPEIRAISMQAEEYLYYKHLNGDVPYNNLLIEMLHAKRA

One assay addresses Nuclear receptor subfamily 5 group A member 2 (Homo sapiens) (UniProt O00482). Briefly: NR5A2 activity suppression in reporter cells – cell-based, luminescence, confirmation (AID 651613).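 Also: HEK293T cells co-transfected with LRH-1 and StAR promoter luciferase reporter; 0% = vehicle wells and 100% = parental cells lacking receptor.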 The following applies: cell-based LRH-1 luciferase reporter, inverse agonism; at 3.6 µM; active compounds read high.
Turning to `Cc1ccc(C2CC(C(F)(F)F)n3nc(C(=O)NCc4ccco4)cc3N2)cc1` (stereo not drawn), the inhibition was 44.1% (active).
The same measure, in the same setting: with `Cc1ccccc1Oc1nc2c(C)cccn2c(=O)c1/C=C(\C#N)C(=O)NC1CCS(=O)(=O)C1` (stereo not drawn) the figure was 52.6% (active); with `CC(NC(=O)CCl)c1ccccc1Br` (stereo not drawn), 60.2% (active).
On the same count and under the same terms, with `O=C(Cn1cc(COc2ccc(C(=O)c3ccccc3)cc2)nn1)c1ccc(O)cc1` the figure was 47.4% (active); with `COc1cc2c(cc1OC)-c1c(OC)c(OC)cc3ccnc(c13)C2=O`, 68.4% (active).
Still for that read-out and setting: with `CN(C)c1ccc(C=c2c3ccccc3n3c2c2ccccc2[n+]3C)cc1` the figure was 107% (active).
For the compound `CSc1nc(SCC(=O)NCc2ccco2)c2c3c(sc2n1)COC(C)(C)C3`, the inhibition is 54.7% (active).
Same read-out and setting: with `Cc1nc2cc(N3CCCCC3)c(NC(=O)c3cccnc3)cc2c(=O)n1Cc1ccccc1` the figure was 57.6% (active).
With `O=C(C[C@H]1CC[C@@H]2[C@H](COC[C@H](O)CN2Cc2cccc(C(F)(F)F)c2)O1)NCCc1ccccc1`, the inhibition is 8.97% (inactive).
Same read-out and setting: the same measure for `Cc1ccc(-c2csc(NC(=O)C3CCN(S(=O)(=O)c4cccs4)CC3)n2)cc1`: 58.5% (active); for `C/C(=N\N=C(N)N)c1cc(Cl)ccc1Cl`: 102% (active); for `Cc1cccc(NC(=O)CSC2=NN3CCCC(=O)N=C3S2)c1C`: 53.1% (active).
Same read-out and setting: the same measure for `CCN(CC)c1nc(C)c(C(C)=O)cc1C#N`: 32.7% (inactive); for `COc1cc(-c2cc(-c3ccc(O)cc3)nc(N)c2C#N)ccc1O`: 68.3% (active).
Same read-out and setting: the same measure for `COc1cccc(C(C)(O)c2nc(-c3ccc(S(C)(=O)=O)cc3)cs2)c1` (stereo not drawn): 58.2% (active).
On to `O=C(Nc1nc(-c2ccccn2)cs1)c1ccc([N+](=O)[O-])o1`, for which the inhibition was 69.5% (active).
With `COc1cc(C)c(C(=O)Oc2cc(C)c(C(=O)O)c(O)c2C)c(O)c1C`, the inhibition is 73.8% (active).
Take `CC1(C)Cc2c(sc3nc(SCC(=O)NCc4ccco4)n(-c4ccccc4)c(=O)c23)CS1`: the inhibition was 41.6% (active).
Still for that read-out and setting: with `CC(=O)Nc1cccc(C(=O)OCC(=O)N2CCN(C(=O)COC(=O)c3cccc(NC(C)=O)c3)CC2)c1` the figure was 55.5% (active); with `COc1ccc(NC(=O)COC(=O)/C=C/C(=O)OCC(=O)Nc2ccc(OC)c(Cl)c2)cc1Cl`, 50.8% (active); with `Cc1nnsc1C(=O)NC1CCCc2c1cnn2-c1ccc(F)cc1F` (stereo not drawn), 59.4% (active).
Regarding `NS(=O)(=O)c1ccc(CCNC(=O)COc2ccc3c4c(c(=O)oc3c2)CCC4)cc1`, the inhibition is 41.7% (active).
In the case of `Cc1ccc(NC(=O)CSc2nnc(-c3n[nH]c4ccccc34)n2-c2ccccc2)c(C)c1`, the inhibition was 60.5% (active).
The same measure, in the same setting: with `CNc1c2cccc(C)c2nc2c(C(=O)NCCN(C)C)cccc12` the figure was 109% (active); with `O=C(CCl)Nc1ccc(S(=O)(=O)NC2=NCCCCC2)cc1`, 62% (active).
As for `Cc1ccc(Sc2ccc(NC(=O)CCl)cc2)cc1C`, the inhibition was 52.6% (active).
With `O=C1/C(=C\c2ccc(Cl)c(Cl)c2)CN(C(=O)CCN2CCOCC2)C/C1=C/c1ccc(Cl)c(Cl)c1`, the inhibition was 93.2% (active).
As to `Cc1c(C)c2ccc(OCC(=O)N3CC[C@@]4(O)CCCC[C@H]4C3)cc2oc1=O`, the inhibition is 39% (inactive).
Regarding `COc1ccc(N2CCN(C(=O)CSc3nnc(-c4cc5ccccc5cc4O)n3C)CC2)cc1`, the inhibition is 59% (active).
On to `CCc1ccccc1NC(=O)CSc1nnc([C@@H]2CCCN2C(=O)OC(C)(C)C)o1`, for which the inhibition was 50.5% (active).
On the same count and under the same terms, the same measure for `Cc1cc(Br)ccc1NC(=O)CN1C(=O)CCC1=O`: 58.1% (active); for `O=C(c1ccc(=O)n(Cc2ccccc2)n1)N1CCN(C/C=C/c2ccccc2)CC1`: 52.9% (active); for `CCc1c(C)nc(SCC(=O)Nc2ccc3c(c2)OCCO3)[nH]c1=O`: 63.7% (active).
On the same count and under the same terms, the same measure for `O=C(Nc1ccc(N2CCOCC2)c(Cl)c1)c1ccc([N+](=O)[O-])o1`: 9.33% (inactive); for `COc1ccccc1NC(=O)CN1CCN(CC(=O)Nc2ccc3c(c2)OCCO3)CC1`: 56.8% (active); for `Cc1cccc(NC(=O)CSc2ccc(-c3ccco3)nn2)c1C`: 44.6% (active).
On the same count and under the same terms, the same measure for `S=C(NCc1ccccc1)Nc1ccncc1`: 37% (inactive); for `Cn1cccc1C(=O)OCC(=O)N1CCN(c2ccccc2)CC1`: 32.7% (inactive); for `CN(C)c1ccc(CNc2ncnc3sccc23)cc1`: 71% (active).

Another assay has as its target Steroidogenic factor 1 (Homo sapiens) (UniProt Q13285). Briefly: inverse agonism at SF1 nuclear receptor – cell-based, luminescence, high throughput, counter-screen for LRH-1 inverse agonist project (AID 651614; in the data active = inhibition above about 44%;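 also: cells cotransfected with StAR promoter reporter and SF1 expression vector; 0% = vehicle on cells with receptor and 100% = vehicle on cells lacking receptor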). The following applies: cell-based SF1 luciferase reporter, at 3.6 µM, active compounds read high. (In general: The purpose of a counterscreen is to sort out artefacts and off-target activity.)
For the compound `Cc1ccc(C2CC(C(F)(F)F)n3nc(C(=O)NCc4ccco4)cc3N2)cc1` (stereo not drawn), the inhibition was 44.8% (active).
As for `Cc1ccccc1Oc1nc2c(C)cccn2c(=O)c1/C=C(\C#N)C(=O)NC1CCS(=O)(=O)C1` (stereo not drawn), the inhibition is 51.3% (active).
Take `CC(NC(=O)CCl)c1ccccc1Br` (stereo not drawn): the inhibition was 57.4% (active).
For `O=C(Cn1cc(COc2ccc(C(=O)c3ccccc3)cc2)nn1)c1ccc(O)cc1`, the inhibition was 57% (active).
Take `COc1cc2c(cc1OC)-c1c(OC)c(OC)cc3ccnc(c13)C2=O`: the inhibition is 59% (active).
Still for that read-out and setting: the same measure for `CN(C)c1ccc(C=c2c3ccccc3n3c2c2ccccc2[n+]3C)cc1`: 90.7% (active).
`CSc1nc(SCC(=O)NCc2ccco2)c2c3c(sc2n1)COC(C)(C)C3`: the inhibition is 57.6% (active).
The same measure, in the same setting: with `Cc1nc2cc(N3CCCCC3)c(NC(=O)c3cccnc3)cc2c(=O)n1Cc1ccccc1` the figure was 57.2% (active).
On the same count and under the same terms, the same measure for `O=C(C[C@H]1CC[C@@H]2[C@H](COC[C@H](O)CN2Cc2cccc(C(F)(F)F)c2)O1)NCCc1ccccc1`: 15.7% (inactive); for `Cc1ccc(-c2csc(NC(=O)C3CCN(S(=O)(=O)c4cccs4)CC3)n2)cc1`: 55.4% (active).
Still for that read-out and setting: with `C/C(=N\N=C(N)N)c1cc(Cl)ccc1Cl` the figure was 30.1% (inactive); with `Cc1cccc(NC(=O)CSC2=NN3CCCC(=O)N=C3S2)c1C`, 49% (active); with `CCN(CC)c1nc(C)c(C(C)=O)cc1C#N`, 57% (active).
For the compound `COc1cc(-c2cc(-c3ccc(O)cc3)nc(N)c2C#N)ccc1O`, the inhibition is 53.9% (active).
For the compound `COc1cccc(C(C)(O)c2nc(-c3ccc(S(C)(=O)=O)cc3)cs2)c1` (stereo not drawn), the inhibition is 62.1% (active).
Still for that read-out and setting: with `O=C(Nc1nc(-c2ccccn2)cs1)c1ccc([N+](=O)[O-])o1` the figure was 77.7% (active); with `COc1cc(C)c(C(=O)Oc2cc(C)c(C(=O)O)c(O)c2C)c(O)c1C`, 70.7% (active).
In the case of `CC1(C)Cc2c(sc3nc(SCC(=O)NCc4ccco4)n(-c4ccccc4)c(=O)c23)CS1`, the inhibition is 40.7% (inactive).
Consider `CC(=O)Nc1cccc(C(=O)OCC(=O)N2CCN(C(=O)COC(=O)c3cccc(NC(C)=O)c3)CC2)c1`, for which the inhibition was 47.6% (active).
On to `COc1ccc(NC(=O)COC(=O)/C=C/C(=O)OCC(=O)Nc2ccc(OC)c(Cl)c2)cc1Cl`, for which the inhibition is 53.9% (active).
Same read-out and setting: with `Cc1nnsc1C(=O)NC1CCCc2c1cnn2-c1ccc(F)cc1F` (stereo not drawn) the figure was 55.4% (active); with `NS(=O)(=O)c1ccc(CCNC(=O)COc2ccc3c4c(c(=O)oc3c2)CCC4)cc1`, 38.2% (inactive).
The same measure, in the same setting: the same measure for `Cc1ccc(NC(=O)CSc2nnc(-c3n[nH]c4ccccc34)n2-c2ccccc2)c(C)c1`: 60.3% (active).
Same read-out and setting: the same measure for `CNc1c2cccc(C)c2nc2c(C(=O)NCCN(C)C)cccc12`: 98% (active).
As for `O=C(CCl)Nc1ccc(S(=O)(=O)NC2=NCCCCC2)cc1`, the inhibition is 61% (active).
On the same count and under the same terms, the same measure for `Cc1ccc(Sc2ccc(NC(=O)CCl)cc2)cc1C`: 56.5% (active); for `O=C1/C(=C\c2ccc(Cl)c(Cl)c2)CN(C(=O)CCN2CCOCC2)C/C1=C/c1ccc(Cl)c(Cl)c1`: 92.9% (active).
Same read-out and setting: the same measure for `Cc1c(C)c2ccc(OCC(=O)N3CC[C@@]4(O)CCCC[C@H]4C3)cc2oc1=O`: 25.6% (inactive); for `COc1ccc(N2CCN(C(=O)CSc3nnc(-c4cc5ccccc5cc4O)n3C)CC2)cc1`: 58.3% (active); for `CCc1ccccc1NC(=O)CSc1nnc([C@@H]2CCCN2C(=O)OC(C)(C)C)o1`: 59% (active).
The same measure, in the same setting: with `Cc1cc(Br)ccc1NC(=O)CN1C(=O)CCC1=O` the figure was 72.2% (active).
For the compound `O=C(c1ccc(=O)n(Cc2ccccc2)n1)N1CCN(C/C=C/c2ccccc2)CC1`, the inhibition is 28% (inactive).
Still for that read-out and setting: with `CCc1c(C)nc(SCC(=O)Nc2ccc3c(c2)OCCO3)[nH]c1=O` the figure was 54.7% (active).
Still for that read-out and setting: the same measure for `O=C(Nc1ccc(N2CCOCC2)c(Cl)c1)c1ccc([N+](=O)[O-])o1`: 35.9% (inactive); for `COc1ccccc1NC(=O)CN1CCN(CC(=O)Nc2ccc3c(c2)OCCO3)CC1`: 49.5% (active); for `Cc1cccc(NC(=O)CSc2ccc(-c3ccco3)nn2)c1C`: 39.2% (inactive).
Regarding `S=C(NCc1ccccc1)Nc1ccncc1`, the inhibition is 47.3% (active).
Regarding `Cn1cccc1C(=O)OCC(=O)N1CCN(c2ccccc2)CC1`, the inhibition was 35% (inactive).
Turning to `CN(C)c1ccc(CNc2ncnc3sccc23)cc1`, the inhibition was 47.9% (active).

Usually inhibition stands for the change of the read-out against control, counted positive when it falls.
